In PubChem BioAssay (EPA / NIEHS):
Results filed as inconclusive are left out. Active and inactive are the calls of the source. Rule for the calls, unless noted: active = hit-call score of the fitted dose curve at least 0.9, where 1 is the maximum; inactive = score below 0.9.

Experiments:
[1] = CCTE_Mundy_HCI_Cortical_NOG_NeuriteLength: CCTE's Neurite Outgrowth Assay in rat cortical cells for Neurite Length, Mundy Lab (AID 2284213)
In short: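 Neurite length was read by high-content imaging of βIII-tubulin-labelled neurites in rat primary cortical cultures. Activity was fitted relative to DMSO.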

[2] = CCTE_Mundy_HCI_Cortical_Synap_Neur_Matur_NeuriteSpotCountPerNeuron: CCTE's Synaptogenesis and Neurite Maturation Assay in rat cortical cells for Neurite Spot Count per Neuron Count, Mundy Lab (AID 2284215)
In short: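 Read-out: neurite-associated synaptophysin puncta per neuron, imaged by high-content analysis after MAP2, synaptophysin and Hoechst staining. Rat primary cortical cultures, dosed DIV 7 through DIV 12; DMSO served as baseline.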

[3] = CCTE_Mundy_HCI_hN2_NOG_NeuriteCount: CCTE's Neurite Outgrowth Assay in human hN2 cells for Neurite Count, Mundy Lab (AID 2284219; active = hit-call score of the fitted dose curve at least 0.9, where 1 is the maximum)
In short: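 In this morphology assay, hNP1-derived neurons received test chemical 2 h post-plating and were fixed two days later in warm paraformaldehyde/sucrose containing Hoechst 33342. Neurites, labelled by rabbit anti-βIII-tubulin (1:800) and Alexa Fluor-488 (1:500), were counted automatically.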

[4] = CCTE_Mundy_HCI_hN2_NOG_NeuronCount: CCTE's Neurite Outgrowth Assay in human hN2 cells for Neuron Count, Mundy Lab (AID 2284221; active = hit-call score of the fitted dose curve at least 0.9, where 1 is the maximum)
In short: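 Read-out is the number of betaIII-tubulin-positive neurons imaged by automated high-content analysis, with DMSO as negative control.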

[5] = CCTE_Mundy_HCI_Cortical_Synap_Neur_Matur_NeuriteCount: CCTE's Synaptogenesis and Neurite Maturation Assay in rat cortical cells for Neurite Count, Mundy Lab (AID 2284222);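 note: exposure from day 7 to day 12 in vitro with readout at day 12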
In short: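 Rat primary cortical cells; AraC added at DIV 5, chemicals dosed with media change at DIV 7 through DIV 12. MAP2/synaptophysin/Hoechst immunostaining, high-content imaging of neurite number; fitted relative to DMSO.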

[6] = CCTE_Mundy_HCI_Cortical_Synap_Neur_Matur_CellBodySpotCount: CCTE's Synaptogenesis and Neurite Maturation Assay in rat cortical cells for Cell Body Spot Count, Mundy Lab (AID 2284223)
In short: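 Read-out: cell body-associated synaptophysin puncta per neuron, imaged after MAP2, synaptophysin and Hoechst staining. Rat cortical cells, AraC DIV 5, chemical dosing DIV 7, fixation DIV 12. Activity fitted in positive direction relative to DMSO baseline.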

[7] = CCTE_Mundy_HCI_Cortical_NOG_BPCount: CCTE's Neurite Outgrowth Assay in rat cortical cells for Branch Point Count, Mundy Lab (AID 2284237)
In short: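 Measured 50.33 h after dosing, this morphology endpoint uses rat primary cortical cultures labelled for betaIII-tubulin. Branch points are quantified by high-content imaging, with DMSO as negative control and baseline.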

[8] = CCTE_Mundy_HCI_hNP1_Casp3_7: CCTE's Caspase-Glo 3/7 Assay in human neuroprogenitor cells for Apoptosis, Mundy Lab (AID 2284240)
In short: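 Apoptosis is scored by activated caspase-3/7 luminescence in WA09-derived neural progenitor cells, measured 26.5 h after chemical dosing. Values represent gain of signal relative to DMSO vehicle.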

[9] = CCTE_Mundy_HCI_hNP1_CellTiter: CCTE's Cell Titer-Glo 2 Assay in human neuroprogenitor cells for Viability, Mundy Lab (AID 2284241; active = hit-call score of the fitted dose curve at least 0.9, where 1 is the maximum)
In short: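 Human neural progenitor cells (hNP1, WA09-derived) were plated on poly-L-ornithine/laminin and grown 40 to 44 hours at 37 °C, 5% CO2 before chemical addition. Twenty-four hours later, ATP was measured by CellTiter-Glo luminescence; loss of signal versus DMSO indicates reduced viability.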

[10] = CCTE_Mundy_HCI_Cortical_Synap_Neur_Matur_NeuronCount: CCTE's Synaptogenesis and Neurite Maturation Assay in rat cortical cells for Neuron Count, Mundy Lab (AID 2284242; active = hit-call score of the fitted dose curve at least 0.9, where 1 is the maximum)
In short: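 Neuron number was scored by automated high-content imaging of Hoechst- and MAP2-labelled rat primary cortical cells. Glial growth was arrested with AraC at DIV 5, compounds were applied from DIV 7, and cultures ended at DIV 12.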

[11] = IUF_NPC2c_oligodendrocyte_migration_120hr: Leibniz Research Institute for Environmental Medicine (IUF) 120-hour Neural Progenitor Cell Migration Assay for Oligodendrocyte Migration (NPC2c) (AID 2284297);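 note: O4-positive oligodendrocyte migration distance divided by radial glia migration distance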
In short: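 hNPC spheres (GW 16-19 cortex), PDL/laminin, DMEM/F12 3:1 + 1% N2, 37C. Dosing day 0–5, half feed day 3, DMSO ≤0.1%. Fixed 120 h; O4 ICC + Hoechst, HCI. Readout: mean oligodendrocyte distance from sphere edge / radial glia distance.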

[12] = IUF_NPC2a_radial_glia_migration_72hr: Leibniz Research Institute for Environmental Medicine (IUF) 72-hour Neural Progenitor Cell Migration Assay for Radial Glia Migration (NPC2a) (AID 2284299)
In short: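 Primary hNPC spheres, fetal brain GW 16-19, on PDL/laminin; DMEM/F12 3:1 + 1% N2. Compound dosed day 0, 7 conc. + SC, half-medium refresh day 3. 72 h brightfield, migration distance core-to-front (um), 4 directions averaged.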

[13] = IUF_NPC2b_neuronal_migration_120hr: Leibniz Research Institute for Environmental Medicine (IUF) 120-hour Neural Progenitor Cell Migration Assay for Neuron Migration (NPC2b) (AID 2284300)
In short: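 hNPC spheres, PDL/laminin, DMEM:F12 3:1 + 1% N2, 37C/5% CO2; 7 concentrations + solvent control (DMSO ≤0.1%), 5 d exposure, half-feed day 3. Fix 120 h, TUBB3 ICC, HCI: mean neuron migration distance ÷ glia distance.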

[14] = IUF_NPC3_neuronal_differentiation_120hr: Leibniz Research Institute for Environmental Medicine (IUF) 120-hour Neuronal Differentiation Assay (NPC3) (AID 2284301)
In short: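 Single 0.3 mm neurospheres from human fetal cortex were plated in differentiation medium containing test compound. Medium was half-replaced on day 3. After 120 h cells were fixed, immunostained and imaged, and neuronal fraction was scored against DMSO control.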

[15] = IUF_NPC4_neurite_area_120hr: Leibniz Research Institute for Environmental Medicine (IUF) 120-hour Neuronal Morphology Assay for Neurite Area (NPC4) (AID 2284305; active = hit-call score of the fitted dose curve at least 0.9, where 1 is the maximum)
In short: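 Neurite area is read out as the mean pixel area, excluding nuclei, of skeletonized TUBB3-positive neurons imaged after 120 h. Primary human neural progenitor spheres differentiated on poly-D-lysine/laminin with compound present from day 0. Activity was referenced to DMSO controls.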

[16] = IUF_NPC2-5_cytotoxicity_72hr: Cytotoxicity Assessment at 72 hours in the Leibniz Research Institute for Environmental Medicine (IUF) Neural Progenitor Cell Migration and Differentiation Assay for Cytotoxicity (NPC2-5) (AID 2284306; active = hit-call score of the fitted dose curve at least 0.9, where 1 is the maximum;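 note: LDH release into supernatant measured by resorufin fluorescence marking membrane damage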)
In short: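 Membrane integrity loss was scored from fluorescence (RFU) of resorufin generated by LDH in culture supernatant, 72 h after dosing. Differentiating human progenitor spheres received seven serial compound concentrations alongside a solvent control.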

[17] = IUF_NPC2-5_cytotoxicity_120hr: Cytotoxicity Assessment at 120 hours in the Leibniz Research Institute for Environmental Medicine (IUF) Neural Progenitor Cell Migration and Differentiation Assay (NPC2-5) (AID 2284307; active = hit-call score of the fitted dose curve at least 0.9, where 1 is the maximum)
In short: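 hNPC spheres on PDL/laminin, N2 medium, 37C; 7 concs + solvent control, DMSO ≤0.1%; 5-day exposure, half medium changed day 3. LDH in supernatant at 120 h, resazurin→resorufin fluorescence, gain-of-signal.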

[18] = IUF_NPC2-5_cell_number_120hr: Cell Number Assessment at 120 hours in the Leibniz Research Institute for Environmental Medicine (IUF) Neural Progenitor Cell Migration and Differentiation Assay (NPC2-5) (AID 2284308);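 note: count of Hoechst-stained nuclei in migration zone around plated human neural progenitor spheres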
In short: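 Hoechst-stained nuclei within the migration area were counted by automated high content imaging after 120 h. Single hNPC spheres differentiated on poly-D-lysine/laminin in DMEM/F12 (3:1) with 1% N2, compound present throughout, DMSO ≤0.1%.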

[19] = IUF_NPC2-5_viability_120hr: Viability Assessment at 120 hours in the Leibniz Research Institute for Environmental Medicine (IUF) Neural Progenitor Cell Migration and Differentiation Assay (NPC2-5) (AID 2284312)
In short: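 Alamar blue resorufin fluorescence read after 5 days of differentiation, with compound present from day 0 and replenished at day 3. Primary hNPC spheres on laminin-coated plates, 37C; seven concentrations plus solvent control, fitted against DMSO.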

Measured: outcome

F
inactive: all assays above
